Compound activity: PubChem BioAssay, Broad Institute
esBAF inh – SWI/SNF esBAF complex inhibition | mouse ES cells, Bmi1-luciferase knock-in reporter, 24 h; 100% = twice the neutral-well signal | reporter increase, % at 12.5 µM | actives 2% (n = 350,000) | AID 602393; in the data active = activation above about 40%;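 note: 0% = median of the plate's neutral control wells and 100% = double that signal; a rise in the Bmi1 reporter signal indicates esBAF inhibition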
Wnt bcat act – Wnt/beta-catenin pathway activation; Wnt/beta-catenin reporter cell assay, activator, plate reader; activation, % at 9.35 µM; actives 1.2% (n = 300,000); AID 743398; in the data active = activation above about 30%, passing the limit was not always enough;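 note: 0% = neutral control wells and 100% = positive control wells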
Statin myotox sup – protects C2C12 myotubes from simvastatin toxicity | rescue of ATP level, % at 7.49 µM | actives 0.78% (n = 330,000) | ATP luminescence, 48 h; scaled: DMSO 0, geranylgeraniol control 100;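 active = mean ATP rescue above about 67%, or every replicate alone reaching that limit, limit read from the data, passing the limit was not always enough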;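 note: myotubes were challenged with 10 µM simvastatin during compound exposure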
MITF TRPM1 HTS – increases MITF-driven TRPM1 promoter luciferase signal. SK-MEL-5 TRPM1-promoter luciferase, 24 h; % of positive control, neutral wells = 0. activation, % at 12.5 µM. actives 0.75% (n = 300,000). AID 588334;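 active = mean activation of at least 80% with every replicate also reaching 80%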;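 note: 0% = neutral control wells and 100% = parthenolide positive control wells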
EBV LMP1 NFkB – Epstein-Barr LMP1 NF-kappaB reporter inhibition; actives 0.69% (n = 350,000); LMP1-induced NF-kappaB luciferase reporter cells, luminescence; AID 504558; inhibition, % at 12.5 µM; in the data active = inhibition above about 41%;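 note: 0% = neutral control wells and 100% = reference inhibitor control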
TRPM1 prom inh – MITF TRPM1 promoter inhibition in SK-MEL-5 cells; inhibition, % at 12.5 µM; SK-MEL-5 TRPM1 promoter luciferase, 24 h; AID 488899; actives 0.83% (n = 330,000);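 active = mean inhibition across replicates of 60% or more, whatever share of single replicates reaches that level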
* hit, by the source's call. Hits are enriched below; roughly 4% of the tested compounds scored in any of these assays.

How did CCCCNC(=O)C[C@@H]1C[C@@]2(C(=O)OCC)CCC=C2N(CCC2=CCCCC2)C1=O do in these assays?
Wnt bcat act: -2

What do the screens show for `COc1cc(NC(=O)c2ccc3c(c2)OCO3)c2ncccc2c1`?
esBAF inh: inconclusive; Statin myotox sup: -5; MITF TRPM1 HTS: 15; EBV LMP1 NFkB: -14; TRPM1 prom inh: -20

How did O/N=C/c1ccccc1Oc1ccccc1 do in these assays?
esBAF inh: -6; Wnt bcat act: -1; Statin myotox sup: 86*; MITF TRPM1 HTS: -2; EBV LMP1 NFkB: 0; TRPM1 prom inh: 3

Results for O=C(c1cc2cc(Br)ccc2[nH]1)N1CCc2ccccc21 ?
esBAF inh: 31; Wnt bcat act: 4; Statin myotox sup: -5; MITF TRPM1 HTS: 15; EBV LMP1 NFkB: -6; TRPM1 prom inh: -13

How did Cc1cc(C)nc(Nc2nc3ccccc3s2)n1 do in these assays?
Wnt bcat act: 16; MITF TRPM1 HTS: 13; EBV LMP1 NFkB: -33; TRPM1 prom inh: -17

What do the screens show for `Cc1ccccc1-c1nnc(-c2ccc(Br)cc2)o1`?
esBAF inh: 69*; Wnt bcat act: 44*; Statin myotox sup: -13; EBV LMP1 NFkB: -11; TRPM1 prom inh: -70

What do the screens show for `CCOc1ccc2[nH]c3c(NCCC(C)C)ncnc3c2c1`?
esBAF inh: 11; Wnt bcat act: 1; Statin myotox sup: -53; MITF TRPM1 HTS: 8; EBV LMP1 NFkB: -1; TRPM1 prom inh: -5

Results for CC(=O)Nc1nc(-c2ccc([N+](=O)[O-])cc2)cs1 ?
Wnt bcat act: 2; MITF TRPM1 HTS: 16; EBV LMP1 NFkB: 0; TRPM1 prom inh: -18

What do the screens show for `Cc1cc(C)cc(NC(=O)CCn2cnc3cc(C)c(C)cc32)c1`?
Wnt bcat act: 38*; MITF TRPM1 HTS: 10; EBV LMP1 NFkB: 4; TRPM1 prom inh: -8

How did Brc1ccc(OCCCOc2cccc3cccnc23)cc1 do in these assays?
esBAF inh: 72*; Wnt bcat act: 4; Statin myotox sup: 3; EBV LMP1 NFkB: 2; TRPM1 prom inh: -19

How did Nc1nnc(-c2ccccc2)c(-c2ccccc2)n1 do in these assays?
esBAF inh: -1; Wnt bcat act: -2; Statin myotox sup: 121*; MITF TRPM1 HTS: -3; EBV LMP1 NFkB: 5; TRPM1 prom inh: 0

Results for CCCCCC(=O)c1c(C)[nH]c(C(=O)OCC)c1C ?
Wnt bcat act: 9; MITF TRPM1 HTS: 0; EBV LMP1 NFkB: 8; TRPM1 prom inh: -2

How did COc1ccc(C(N)c2csc(Nc3cc(Oc4ccccc4)ncn3)n2)cc1 (stereo not given) do in these assays?
esBAF inh: -7; Wnt bcat act: 0; Statin myotox sup: 4

Results for C/C=C/C(=O)OCC(=O)NC(=O)NC(C)C ?
esBAF inh: -5; Wnt bcat act: 0; Statin myotox sup: 101*; MITF TRPM1 HTS: 0; EBV LMP1 NFkB: -12; TRPM1 prom inh: 0

Results for COc1ccccc1NC(=O)COc1ccc(CO)cc1Cl ?
esBAF inh: 51*; Wnt bcat act: -3; Statin myotox sup: 75*; EBV LMP1 NFkB: -13; TRPM1 prom inh: -60

Results for Cc1ccc(OCC(=O)Nc2ccccc2F)cc1C ?
Wnt bcat act: 43*; MITF TRPM1 HTS: 107*; EBV LMP1 NFkB: -17; TRPM1 prom inh: -107

Results for O=C(Nc1ccc(-c2nc3cccnc3s2)cc1)C1CCCO1 (stereo not given) ?
esBAF inh: -70; Wnt bcat act: -12; Statin myotox sup: -52; EBV LMP1 NFkB: 65*

Results for Cc1ccc2[nH]cc(CCNC(=O)/C=C/c3ccco3)c2c1 ?
Wnt bcat act: 16; EBV LMP1 NFkB: -4; TRPM1 prom inh: 9
